# Article PMC8384837, “Expanding the binding specificity for RNA recognition by a PUF domain”
# Substitutions are numbered along the chain they refer to.
# Tests used:
# Test in all cases: yeast three-hybrid, YBZ-1, SC-Leu-His + 0.5 mM 3-AT, 4 days
# Conditions in all cases: tags: N-Gal4 AD-HA kept; label: inside an RPR1-promoter hybrid RNA with tandem MS2 sites; ssRNA
# [1] = target: T1, PUM1 PUF domain R6-IFS (Homo sapiens, UniProt Q14671 828-1176, N1043I;Y1044F;Q1047S)
# T1 sequence: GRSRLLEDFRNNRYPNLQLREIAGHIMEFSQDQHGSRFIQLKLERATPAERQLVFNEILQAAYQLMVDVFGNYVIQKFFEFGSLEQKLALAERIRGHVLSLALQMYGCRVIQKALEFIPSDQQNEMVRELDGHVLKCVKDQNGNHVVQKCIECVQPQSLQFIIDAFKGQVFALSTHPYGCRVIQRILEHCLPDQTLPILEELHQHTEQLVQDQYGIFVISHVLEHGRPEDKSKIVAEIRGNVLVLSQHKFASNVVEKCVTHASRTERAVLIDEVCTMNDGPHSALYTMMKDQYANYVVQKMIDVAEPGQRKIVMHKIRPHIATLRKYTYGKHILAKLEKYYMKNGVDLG
# Summary of the method: (§1)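 The interaction score is the logarithmic change in variant frequency from input to selection. It uses log2, with a pseudocount of 1 for absent variants, and frequencies came from PCR-amplified, Illumina-sequenced repeat regions. The libraries were Pumilio-1 PUF domains randomized at the three base-contacting residues per repeat, co-expressed with matching RNA elements in strain YBZ-1 (LexA–MS2 coat fusion, HIS3 reporter). Plating lasted four days on SC-Leu (input) or SC-Leu-His + 0.5 mM 3-AT (selection).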
# [2] = target: PUM1 PUF domain R2-LWV (Homo sapiens, UniProt Q14671 828-1176, N899L;Y900W;Q903V)
# Summary of the method: as §1
# [3] = target: T2, PUM1 PUF domain R6-HFR (Homo sapiens, UniProt Q14671 828-1176, N1043H;Y1044F;Q1047R)
# T2 sequence: T1 sequence with I216H, S220R
# Summary of the method: as §1
# [4] = target: T3, PUM1 PUF domain R6-KWK (Homo sapiens, UniProt Q14671 828-1176, N1043K;Y1044W;Q1047K)
# T3 sequence: T1 sequence with I216K, F217W, S220K
# Summary of the method: as §1
# [5] = target: PUM1 PUF domain R8-LYW (Homo sapiens, UniProt Q14671 828-1176, N1122L;Q1126W)
# Summary of the method: as §1
# [6] = target: PUM1 PUF domain R7-RRC (Homo sapiens, UniProt Q14671 828-1176, S1079R;N1080R;E1083C)
# Summary of the method: as §1
# [7] = target: PUM1 PUF domain R3-WCL (Homo sapiens, UniProt Q14671 828-1176, C935W;R936C;Q939L)
# Summary of the method: as §1
# [8] = target: PUM1 PUF domain R3-RIG (Homo sapiens, UniProt Q14671 828-1176, C935R;R936I;Q939G)
# Summary of the method: as §1
# [9] = target: PUM1 PUF domain R1-GGQ (Homo sapiens, UniProt Q14671 828-1176, S863G;R864G)
# Summary of the method: as §1
sequence,measurement,setting,value
GGCUAGAACUAGUGGAUCCCCCGGCGCCCGGCGGCUCGAGCCCGGGUAAGUGAAAAUAGUCUGCAUGCCGCCGGGCGCCAUGCCUGCAGGUCGACUCUAGAAAACAUG,binding signal,[1],5.65 log2 enrichment (interaction score)
GGCUAGAACUAGUGGAUCCCCCGGCGCCCGGCGGCUCGAGCCCGGGUAAGUGUAAAAAGUCUGCAUGCCGCCGGGCGCCAUGCCUGCAGGUCGACUCUAGAAAACAUG,binding signal,[2],4.15 log2 enrichment (interaction score)
GGCUAGAACUAGUGGAUCCCCCGGCGCCCGGCGGCUCGAGCCCGGGUAAGUGCAAAUAGUCUGCAUGCCGCCGGGCGCCAUGCCUGCAGGUCGACUCUAGAAAACAUG,binding signal,[3],2.56 log2 enrichment (interaction score)
GGCUAGAACUAGUGGAUCCCCCGGCGCCCGGCGGCUCGAGCCCGGGUAAGUGUAAAUAGUCUGCAUGCCGCCGGGCGCCAUGCCUGCAGGUCGACUCUAGAAAACAUG,binding signal,[3],6.79 log2 enrichment (interaction score)
same,binding signal,[4],4.71 log2 enrichment (interaction score)
same,binding signal,[5],2.44 log2 enrichment (interaction score)
GGCUAGAACUAGUGGAUCCCCCGGCGCCCGGCGGCUCGAGCCCGGGUAAGUCUAAAUAGUCUGCAUGCCGCCGGGCGCCAUGCCUGCAGGUCGACUCUAGAAAACAUG,binding signal,[6],4.91 log2 enrichment (interaction score)
GGCUAGAACUAGUGGAUCCCCCGGCGCCCGGCGGCUCGAGCCCGGGUAAGUUUAAAUAGUCUGCAUGCCGCCGGGCGCCAUGCCUGCAGGUCGACUCUAGAAAACAUG,binding signal,[6],4.95 log2 enrichment (interaction score)
GGCUAGAACUAGUGGAUCCCCCGGCGCCCGGCGGCUCGAGCCCGGGUAAGUGUAAGUAGUCUGCAUGCCGCCGGGCGCCAUGCCUGCAGGUCGACUCUAGAAAACAUG,binding signal,[7],3.36 log2 enrichment (interaction score)
same,binding signal,[8],3.19 log2 enrichment (interaction score)
GGCUAGAACUAGUGGAUCCCCCGGCGCCCGGCGGCUCGAGCCCGGGUAAGUGUAAAUUGUCUGCAUGCCGCCGGGCGCCAUGCCUGCAGGUCGACUCUAGAAAACAUG,binding signal,[9],2.33 log2 enrichment (interaction score)
GGCUAGAACUAGUGGAUCCCCCGGCGCCCGGCGGCUCGAGCCCGGGUAAGUGUAAAUCGUCUGCAUGCCGCCGGGCGCCAUGCCUGCAGGUCGACUCUAGAAAACAUG,binding signal,[9],1.77 log2 enrichment (interaction score)
GGCUAGAACUAGUGGAUCCCCCGGCGCCCGGCGGCUCGAGCCCGGGUAAGUGUAAUUAGUCUGCAUGCCGCCGGGCGCCAUGCCUGCAGGUCGACUCUAGAAAACAUG,binding signal,[8],2.45 log2 enrichment (interaction score)
GGCUAGAACUAGUGGAUCCCCCGGCGCCCGGCGGCUCGAGCCCGGGUAAGCGUAAAUAGUCUGCAUGCCGCCGGGCGCCAUGCCUGCAGGUCGACUCUAGAAAACAUG,binding signal,[5],3.09 log2 enrichment (interaction score)
